From PubChem BioAssay
A number with no mark means an inactive call. Active and inactive are the calls of the source. Rule as the data show it: active = inhibition above about 25%; inactive = the rest.

Assay: repression of VP16-driven luciferase reporter – cell-based, luminescence, high throughput, counter-screen for SRC1 inhibitor project (AID 588824)
Details: cell-based VP16 transactivation luciferase luminescence; at 3.6 µM; stronger effect = higher value
With `O=C(CCC(=O)Nc1ccc(Br)cc1)N/N=C/c1ccccc1O` the inhibition was 22.2%.
Compound `C=C1C(=O)O[C@@H]2[C@H]1CC[C@H](C)[C@]1(O)CCC(=O)[C@@]21C` has an inhibition of 11.1%.
Compound `O=C(CNC(=O)Cc1ccccc1)N=Nc1c(O)n(Cc2ccc3c(c2)OCO3)c2ccccc12` has an inhibition of 3.04%.
`O=C(CS(=O)c1ccc(F)cc1)N1CCOCC1` (stereo not given) showed an inhibition of -3.56%.
For `O=C(NCC[C@@H]1C[C@@H]2C=C[C@H]1C2)c1cc(COc2ccc(F)cc2F)on1`, the inhibition was 1.83%.
`CCC(CC)C(=O)N(C)c1c(C)nc2c(OCc3ccc(OC(F)F)cc3)cccn12` showed an inhibition of 5.06%.
`COc1ccc(Oc2nc3c(c(=O)n(C)c(=O)n3C)n2C)cc1` gave an inhibition of 16.6%.
Work on `O=C(Nc1cccc(F)c1)/C(=C\c1ccco1)NC(=O)c1ccco1` yielded an inhibition of -7.03%.
In the case of `CSC1=NCCCN1C(=O)c1c(-c2ccccc2Cl)noc1C`, the inhibition is reported as -14.8%.
`NS(=O)(=O)c1ccc(NC(=O)c2cccc3cc4ccccc4nc23)cc1` showed an inhibition of 9.91%.
In the case of `COc1ccc(S(=O)(=O)Nc2ccc(F)c(Cl)c2)cc1OC`, the inhibition is reported as -10.6%.
For `Cc1cc(C(=O)OCC(=O)N2CC(C)OC(C)C2)c(C)n1-c1ccccc1` (stereo not given), the inhibition was -1.93%.
For `CCN1CCS/C1=C/C=C/C1=[N+](CC)CCS1`, the inhibition was 47% (active).
`Cc1cccc(NC(=O)CSCC(=O)N2CCCc3ccccc32)c1` showed an inhibition of -4.48%.
With `COc1ccccc1NC(=O)NC1(C(=O)N2CCCCC2)CCCCC1` the inhibition was 10.3%.
Compound `Cc1ccnc(SC2CC(=O)N(c3ccc(C(C)C)cc3)C2=O)n1` (stereo not given) has an inhibition of -8.25%.
Compound `Cc1cnccc1NC(=O)c1cccs1` has an inhibition of 0.67%.
`CC(C)(C)c1ccc(CC(=O)N2CCC2(C)C(=O)Nc2ccc(F)cc2F)cc1` (stereo not given) gave an inhibition of 14.4%.
For `CCNc1nc(NCC)n2c(SCC(=O)Nc3ccccc3C(F)(F)F)nnc2n1`, the inhibition was -1.57%.
In the case of `CN(C)C(=O)c1ccc(-c2n[nH]c(=O)c3ccccc23)cc1`, the inhibition is reported as 18.3%.
In the case of `Cn1c(=O)c2[nH]c(COc3ccc(C(C)(C)C)cc3)nc2n(C)c1=O`, the inhibition is reported as 18.8%.
In the case of `CCOC(=O)c1c(CN(CC)CC)n(C)c2cc(Br)c(O)cc12`, the inhibition is reported as 2.67%.
With `CCN(C(=O)c1ccc(S(=O)(=O)N2CCC(C)CC2)cc1)C1CCS(=O)(=O)C1` (stereo not given) the inhibition was 2.08%.
In the case of `Cc1ccc(-c2c[n+]3c(n2-c2ccccc2)CCC3)cc1`, the inhibition is reported as 20.3%.
With `COc1cc(OC)cc(C(=O)NNC(=O)c2ccccn2)c1` the inhibition was 2.65%.
`CC1Sc2ccc(C(=O)Nc3ccc(S(=O)(=O)N(C)C)cc3)cc2NC1=O` (stereo not given) gave an inhibition of 6.36%.
In the case of `Cn1c(=O)[nH]c(=O)c2c1nc(N1CCCCC1)n2CC(O)COc1ccc([N+](=O)[O-])cc1` (stereo not given), the inhibition is reported as -19%.
`Fc1cc2[nH]cnc2cc1Cl` gave an inhibition of -5.47%.
`COc1cc2c(cc1OC)CN(C(=O)c1cc(S(=O)(=O)N3CCOCC3)ccc1C)CC2` showed an inhibition of 7.41%.
In the case of `Cc1cc(C)c(CN2CCN(C(=O)Cn3cnc4c(OCc5ccccc5)ncnc43)CC2)c(C)c1`, the inhibition is reported as 38.5% (active).
With `O=C(Nc1ccc2c(c1)OCCO2)C(c1cc2ccccc2o1)N1CCN(C/C=C/c2ccccc2)CC1` (stereo not given) the inhibition was -12.4%.
Work on `COc1ccc(Nc2ncnc3ccc(C)cc23)cc1` yielded an inhibition of 15.7%.
`CCOc1ccc(-c2cc(C(=O)Nc3ccc(C)c(NS(C)(=O)=O)c3)[nH]n2)c(C)c1` gave an inhibition of 5.47%.
Compound `Cc1cn(Cc2ccccc2Cn2cc(C)c(=O)[nH]c2=O)c(=O)[nH]c1=O` has an inhibition of -5.61%.
With `CS(=O)(=O)Nc1cccc(NC(=O)C2Cc3c(-c4ccco4)ccnc3O2)c1` (stereo not given) the inhibition was 14.9%.
With `COc1cc2c(cc1OC)C(C)N(C(=O)c1cc3ccccc3o1)CC2` (stereo not given) the inhibition was 2.25%.
Work on `COc1cc(/C=N/NC(=O)NC23CC4CC(CC(C4)C2)C3)ccc1OCC(N)=O` yielded an inhibition of -17.2%.
Compound `CC(C)(C)OC(=O)N(CCc1ccccc1)Cc1ccc(OCc2cccc(NC(=O)C3CCCC3)c2)cc1` has an inhibition of -7.49%.
Compound `COc1ccc(-c2cc(N3C(=O)Nc4ccccc4N3O)n[nH]2)c(OC)c1` has an inhibition of 20.1%.
Work on `O=C1CC(N2CCN(Cc3ccccc3)CC2)C(=O)N1` (stereo not given) yielded an inhibition of -10.1%.
